Results: the supplement of paper PMC11732987, “Enantioselective OTUD7B fragment discovery through chemoproteomics screening and high-throughput optimisation” (Communications Chemistry, 2025)

Columns and labels:
Test in all cases: log2 ratio of Biotin-Ahx-Ub-VS probe labelling (fragment/DMSO); higher = less target engagement (more negative = stronger competition), active = hit call of the paper (q ≤ 0.05, log2 ratio ≤ -1)
Details in all cases: compound concentration: 200 uM; treatment time: 3 h
USP34 = USP34 (UniProt Q70CQ2)
Chain of USP34 (Q70CQ2 whole entry, the tested form may be a part): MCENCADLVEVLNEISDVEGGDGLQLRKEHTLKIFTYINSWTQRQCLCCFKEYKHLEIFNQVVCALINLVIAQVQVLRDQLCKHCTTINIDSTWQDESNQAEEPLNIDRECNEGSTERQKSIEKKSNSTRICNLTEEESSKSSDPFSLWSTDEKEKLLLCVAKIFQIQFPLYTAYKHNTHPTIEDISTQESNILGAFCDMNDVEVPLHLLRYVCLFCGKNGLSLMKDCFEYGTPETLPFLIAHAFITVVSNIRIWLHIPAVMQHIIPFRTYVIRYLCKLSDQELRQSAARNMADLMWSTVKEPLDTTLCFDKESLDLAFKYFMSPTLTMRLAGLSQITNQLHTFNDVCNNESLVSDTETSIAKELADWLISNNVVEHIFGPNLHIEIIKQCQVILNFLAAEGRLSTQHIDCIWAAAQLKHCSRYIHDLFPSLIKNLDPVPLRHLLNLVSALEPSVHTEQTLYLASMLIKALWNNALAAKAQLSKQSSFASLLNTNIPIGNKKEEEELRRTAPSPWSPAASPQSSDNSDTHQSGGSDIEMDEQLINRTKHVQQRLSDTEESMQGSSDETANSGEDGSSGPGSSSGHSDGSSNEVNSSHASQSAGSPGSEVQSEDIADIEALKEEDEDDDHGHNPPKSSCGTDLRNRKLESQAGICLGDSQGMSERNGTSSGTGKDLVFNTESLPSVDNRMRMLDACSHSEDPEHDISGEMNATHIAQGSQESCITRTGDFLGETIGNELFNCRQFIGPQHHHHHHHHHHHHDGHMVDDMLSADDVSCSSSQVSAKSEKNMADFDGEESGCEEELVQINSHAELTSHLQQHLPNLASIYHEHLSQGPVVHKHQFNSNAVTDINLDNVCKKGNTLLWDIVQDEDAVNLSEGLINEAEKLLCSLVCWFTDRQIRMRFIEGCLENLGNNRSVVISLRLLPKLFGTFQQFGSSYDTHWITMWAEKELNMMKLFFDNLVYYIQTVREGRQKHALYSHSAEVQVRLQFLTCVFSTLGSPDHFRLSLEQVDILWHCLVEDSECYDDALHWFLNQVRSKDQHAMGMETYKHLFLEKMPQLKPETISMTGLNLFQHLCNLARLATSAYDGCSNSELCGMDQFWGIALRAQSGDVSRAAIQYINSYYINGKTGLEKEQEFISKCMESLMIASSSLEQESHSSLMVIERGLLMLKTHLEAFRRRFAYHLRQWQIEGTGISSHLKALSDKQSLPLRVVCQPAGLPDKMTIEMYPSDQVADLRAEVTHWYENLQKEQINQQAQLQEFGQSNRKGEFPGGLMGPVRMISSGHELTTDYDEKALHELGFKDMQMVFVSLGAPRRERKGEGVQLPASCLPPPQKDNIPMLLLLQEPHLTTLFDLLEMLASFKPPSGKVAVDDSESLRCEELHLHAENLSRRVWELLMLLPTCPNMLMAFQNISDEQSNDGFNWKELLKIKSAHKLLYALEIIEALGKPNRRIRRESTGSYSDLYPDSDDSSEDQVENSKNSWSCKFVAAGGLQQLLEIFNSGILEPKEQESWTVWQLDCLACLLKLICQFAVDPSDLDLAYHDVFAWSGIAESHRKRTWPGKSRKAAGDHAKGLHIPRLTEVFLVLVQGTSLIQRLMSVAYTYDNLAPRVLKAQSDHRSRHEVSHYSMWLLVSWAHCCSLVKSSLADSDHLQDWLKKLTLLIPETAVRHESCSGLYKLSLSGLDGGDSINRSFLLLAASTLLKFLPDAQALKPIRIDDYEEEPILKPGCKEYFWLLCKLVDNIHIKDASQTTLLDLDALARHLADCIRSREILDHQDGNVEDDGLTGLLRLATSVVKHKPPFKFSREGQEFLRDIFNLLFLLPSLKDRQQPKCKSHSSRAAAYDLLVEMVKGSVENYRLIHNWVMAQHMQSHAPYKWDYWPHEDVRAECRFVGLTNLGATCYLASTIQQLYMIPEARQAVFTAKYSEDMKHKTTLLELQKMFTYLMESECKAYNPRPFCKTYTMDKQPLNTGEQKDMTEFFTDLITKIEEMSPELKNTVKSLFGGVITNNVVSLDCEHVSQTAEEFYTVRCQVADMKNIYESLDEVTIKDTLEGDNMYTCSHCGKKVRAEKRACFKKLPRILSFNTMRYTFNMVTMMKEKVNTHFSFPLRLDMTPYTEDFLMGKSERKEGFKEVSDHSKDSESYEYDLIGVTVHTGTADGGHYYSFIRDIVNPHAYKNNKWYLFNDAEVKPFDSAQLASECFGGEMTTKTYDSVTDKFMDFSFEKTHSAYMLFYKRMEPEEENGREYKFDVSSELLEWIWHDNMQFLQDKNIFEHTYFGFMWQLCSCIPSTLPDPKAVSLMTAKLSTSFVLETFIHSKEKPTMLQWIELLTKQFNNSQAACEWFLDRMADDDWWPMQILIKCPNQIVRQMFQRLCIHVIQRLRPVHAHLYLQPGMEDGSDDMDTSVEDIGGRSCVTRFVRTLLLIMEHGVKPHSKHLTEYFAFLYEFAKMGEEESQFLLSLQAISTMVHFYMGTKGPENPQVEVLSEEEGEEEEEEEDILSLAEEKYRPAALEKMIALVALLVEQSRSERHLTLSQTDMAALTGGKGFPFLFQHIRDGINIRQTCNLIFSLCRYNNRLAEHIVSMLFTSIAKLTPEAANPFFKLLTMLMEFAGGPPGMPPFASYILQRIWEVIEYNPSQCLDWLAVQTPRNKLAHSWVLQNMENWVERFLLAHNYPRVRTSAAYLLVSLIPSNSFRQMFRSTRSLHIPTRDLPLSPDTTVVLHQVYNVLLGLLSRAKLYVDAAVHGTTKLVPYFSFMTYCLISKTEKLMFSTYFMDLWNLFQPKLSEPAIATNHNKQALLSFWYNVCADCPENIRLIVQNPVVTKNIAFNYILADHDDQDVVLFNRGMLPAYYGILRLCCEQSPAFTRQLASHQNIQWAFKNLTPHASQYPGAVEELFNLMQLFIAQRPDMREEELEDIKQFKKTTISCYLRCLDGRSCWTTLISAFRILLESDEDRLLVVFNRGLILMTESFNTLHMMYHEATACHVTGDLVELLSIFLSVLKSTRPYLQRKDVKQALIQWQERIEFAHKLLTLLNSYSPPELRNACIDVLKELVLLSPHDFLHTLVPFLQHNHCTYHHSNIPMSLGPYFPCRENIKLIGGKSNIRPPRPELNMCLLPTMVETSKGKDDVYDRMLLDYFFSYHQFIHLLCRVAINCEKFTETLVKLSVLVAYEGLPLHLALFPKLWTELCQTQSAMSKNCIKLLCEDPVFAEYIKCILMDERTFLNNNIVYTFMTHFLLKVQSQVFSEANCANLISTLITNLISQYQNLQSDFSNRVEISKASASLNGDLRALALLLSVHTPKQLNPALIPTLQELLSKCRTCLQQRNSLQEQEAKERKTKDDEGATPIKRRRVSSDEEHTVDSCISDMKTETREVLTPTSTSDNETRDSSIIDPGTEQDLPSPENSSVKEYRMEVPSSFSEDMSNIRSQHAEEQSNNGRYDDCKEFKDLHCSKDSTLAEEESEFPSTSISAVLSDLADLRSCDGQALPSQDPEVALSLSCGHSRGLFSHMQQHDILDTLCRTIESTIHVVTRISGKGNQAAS
Method in brief: (§1)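 HEK293T lysate, 495 µg per sample in Tris/CHAPS/IGEPAL buffer with protease inhibitors, was treated in triplicate with fragment at 200 µM or vehicle for 3 h and then with Biotin-Ahx-Ub-VS at 0.5 µM final for 1 h. Labelled DUBs were NeutrAvidin-enriched, digested with LysC and trypsin, and run by diaPASEF LC-MS/MS. Spectronaut label-free quantities were global-median-normalised, and values are average log2 fragment/vehicle ratios by unpaired t-test on proteins with ≥2 unique peptides.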

USP36 = target: T1, USP36 (UniProt Q9P275)
T1 sequence (whole entry): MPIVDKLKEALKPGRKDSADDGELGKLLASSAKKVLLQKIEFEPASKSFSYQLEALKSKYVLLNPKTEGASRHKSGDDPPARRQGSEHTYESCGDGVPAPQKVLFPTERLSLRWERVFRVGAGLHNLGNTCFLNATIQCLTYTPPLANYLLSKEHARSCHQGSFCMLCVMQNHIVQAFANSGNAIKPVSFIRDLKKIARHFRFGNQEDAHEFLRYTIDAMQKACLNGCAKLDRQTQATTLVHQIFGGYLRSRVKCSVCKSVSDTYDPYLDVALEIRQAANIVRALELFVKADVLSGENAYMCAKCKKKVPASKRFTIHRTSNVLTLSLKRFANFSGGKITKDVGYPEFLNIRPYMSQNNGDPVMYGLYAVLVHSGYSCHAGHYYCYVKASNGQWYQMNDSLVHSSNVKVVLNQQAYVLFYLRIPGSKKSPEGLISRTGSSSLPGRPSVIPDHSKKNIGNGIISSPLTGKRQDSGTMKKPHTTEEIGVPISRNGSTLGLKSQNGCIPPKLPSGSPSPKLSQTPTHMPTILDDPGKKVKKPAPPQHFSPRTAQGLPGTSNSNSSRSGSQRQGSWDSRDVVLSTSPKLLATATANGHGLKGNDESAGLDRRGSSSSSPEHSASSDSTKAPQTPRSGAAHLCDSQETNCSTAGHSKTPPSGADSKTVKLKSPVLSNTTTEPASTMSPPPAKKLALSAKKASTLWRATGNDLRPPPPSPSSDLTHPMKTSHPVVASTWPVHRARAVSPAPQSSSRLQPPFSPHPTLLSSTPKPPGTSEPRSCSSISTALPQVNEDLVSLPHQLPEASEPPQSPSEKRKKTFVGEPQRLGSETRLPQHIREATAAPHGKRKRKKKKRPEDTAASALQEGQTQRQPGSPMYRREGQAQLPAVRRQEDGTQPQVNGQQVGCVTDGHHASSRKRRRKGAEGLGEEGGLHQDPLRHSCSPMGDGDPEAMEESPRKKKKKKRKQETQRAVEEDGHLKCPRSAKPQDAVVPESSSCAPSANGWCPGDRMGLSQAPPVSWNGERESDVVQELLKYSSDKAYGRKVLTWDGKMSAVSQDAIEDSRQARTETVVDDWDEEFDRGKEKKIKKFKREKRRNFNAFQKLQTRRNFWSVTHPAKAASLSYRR
Method in brief: as §1

USP38 = target: T2, USP38 (UniProt Q8NB14)
T2 sequence (whole entry): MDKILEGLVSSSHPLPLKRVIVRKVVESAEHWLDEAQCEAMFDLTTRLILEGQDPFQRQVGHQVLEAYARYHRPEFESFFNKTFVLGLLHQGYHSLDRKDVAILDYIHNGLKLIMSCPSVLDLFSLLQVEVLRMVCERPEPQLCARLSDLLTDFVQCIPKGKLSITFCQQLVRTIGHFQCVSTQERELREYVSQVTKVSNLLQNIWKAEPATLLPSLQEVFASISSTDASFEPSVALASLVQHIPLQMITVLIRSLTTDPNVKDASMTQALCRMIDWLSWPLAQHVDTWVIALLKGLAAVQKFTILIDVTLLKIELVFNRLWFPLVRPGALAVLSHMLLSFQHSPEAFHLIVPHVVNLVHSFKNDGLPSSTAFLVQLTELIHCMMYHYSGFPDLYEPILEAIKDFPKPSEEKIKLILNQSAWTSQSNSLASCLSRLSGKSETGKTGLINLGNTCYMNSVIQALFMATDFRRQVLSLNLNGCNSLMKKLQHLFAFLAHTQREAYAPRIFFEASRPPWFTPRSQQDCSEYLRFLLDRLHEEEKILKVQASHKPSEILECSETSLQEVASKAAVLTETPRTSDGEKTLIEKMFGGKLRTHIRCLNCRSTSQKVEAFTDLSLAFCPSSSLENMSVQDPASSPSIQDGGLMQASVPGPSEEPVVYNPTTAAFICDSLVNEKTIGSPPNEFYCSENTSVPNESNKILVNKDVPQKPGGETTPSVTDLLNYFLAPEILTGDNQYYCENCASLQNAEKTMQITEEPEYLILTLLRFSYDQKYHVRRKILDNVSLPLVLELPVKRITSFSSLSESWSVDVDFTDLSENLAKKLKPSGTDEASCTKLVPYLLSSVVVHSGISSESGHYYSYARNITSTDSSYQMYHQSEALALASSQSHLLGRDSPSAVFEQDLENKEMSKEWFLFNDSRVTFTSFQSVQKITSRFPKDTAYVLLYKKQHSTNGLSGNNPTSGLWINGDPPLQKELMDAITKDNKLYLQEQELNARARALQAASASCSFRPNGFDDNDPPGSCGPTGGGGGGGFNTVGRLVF
Method in brief: as §1

USP39 = target: T3, USP39 (UniProt Q53GS9)
T3 sequence (whole entry): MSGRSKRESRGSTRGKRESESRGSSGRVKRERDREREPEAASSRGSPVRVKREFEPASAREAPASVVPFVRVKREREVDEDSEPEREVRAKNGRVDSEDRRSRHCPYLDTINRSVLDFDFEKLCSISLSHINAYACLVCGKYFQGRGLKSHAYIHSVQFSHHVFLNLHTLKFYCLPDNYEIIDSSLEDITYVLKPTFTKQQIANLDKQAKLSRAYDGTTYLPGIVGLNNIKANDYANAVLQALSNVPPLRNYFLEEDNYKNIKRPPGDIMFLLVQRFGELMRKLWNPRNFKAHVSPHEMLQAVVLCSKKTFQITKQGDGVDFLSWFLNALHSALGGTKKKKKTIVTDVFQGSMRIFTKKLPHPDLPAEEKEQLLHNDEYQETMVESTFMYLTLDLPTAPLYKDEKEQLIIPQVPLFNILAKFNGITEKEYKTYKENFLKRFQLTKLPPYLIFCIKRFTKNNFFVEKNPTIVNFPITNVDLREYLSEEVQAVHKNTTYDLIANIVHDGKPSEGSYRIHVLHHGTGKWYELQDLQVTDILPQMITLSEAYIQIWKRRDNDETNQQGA
Method in brief: as §1

USP4 = target: T4, USP4 (UniProt Q13107)
T4 sequence (whole entry): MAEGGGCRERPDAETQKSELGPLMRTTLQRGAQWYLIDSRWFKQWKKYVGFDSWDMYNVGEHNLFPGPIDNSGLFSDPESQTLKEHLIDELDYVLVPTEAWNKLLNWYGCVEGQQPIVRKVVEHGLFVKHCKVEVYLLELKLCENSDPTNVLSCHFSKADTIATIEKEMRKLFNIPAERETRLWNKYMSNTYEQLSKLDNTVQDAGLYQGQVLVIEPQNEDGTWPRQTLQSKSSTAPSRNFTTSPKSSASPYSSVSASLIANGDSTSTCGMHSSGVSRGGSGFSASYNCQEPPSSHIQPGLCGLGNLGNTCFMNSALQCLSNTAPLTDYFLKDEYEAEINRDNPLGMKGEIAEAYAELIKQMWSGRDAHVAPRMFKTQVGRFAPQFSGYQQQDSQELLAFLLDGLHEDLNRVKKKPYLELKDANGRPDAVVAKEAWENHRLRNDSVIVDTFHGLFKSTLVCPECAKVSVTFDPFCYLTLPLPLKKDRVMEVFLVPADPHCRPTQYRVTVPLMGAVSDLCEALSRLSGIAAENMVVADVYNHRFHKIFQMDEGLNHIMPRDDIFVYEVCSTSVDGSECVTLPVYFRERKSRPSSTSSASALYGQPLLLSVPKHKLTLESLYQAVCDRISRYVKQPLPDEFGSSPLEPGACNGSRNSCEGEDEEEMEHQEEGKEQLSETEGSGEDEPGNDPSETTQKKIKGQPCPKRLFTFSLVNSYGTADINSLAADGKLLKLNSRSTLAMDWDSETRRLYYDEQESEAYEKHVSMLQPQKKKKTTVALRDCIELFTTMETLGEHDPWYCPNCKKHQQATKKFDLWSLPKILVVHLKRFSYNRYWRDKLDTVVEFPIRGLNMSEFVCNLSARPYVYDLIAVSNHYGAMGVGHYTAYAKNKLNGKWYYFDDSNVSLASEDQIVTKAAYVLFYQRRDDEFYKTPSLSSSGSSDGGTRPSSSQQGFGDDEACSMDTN
Method in brief: as §1

Measured: log2 ratio of Biotin-Ahx-Ub-VS probe labelling

O=C(CCl)NCc1cccc(N2CCCC2=O)c1
inactive: USP34 -0.203 | USP36 -0.212 | USP38 -0.128 | USP39 -0.0958 | USP4 0.0693
